Where “and” joins values, the source holds several entries; their conditions need not be identical. Equal entries are not always repeated. Records with an inconclusive call do not appear. Calls of active or inactive are those of the source. Calls follow the shape of the dose curve; as a rule, active = well fitted curve in the direction sought with a large enough effect; inconclusive = small, poorly fitted or top-dose-only effect, or another doubt; inactive = no such curve, though single readings can be large; an effect the other way counts as inactive or inconclusive.
Key:
HEK293 = test: Cytotoxic Profiling of Annotated Libraries Using Quantitative High-Throughput Screening (AID 1296008); settings: Five cell lines viability, CellTiter-Glo ATP luminescence, 48-72 h; max response: stronger effect = lower value; also: nearly all actives have a fitted effect of over 60% in size; also: potency is read from the fitted curve at half-maximal effect
How it was run: (§1)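 Cells exposed to compounds for 48 or 72 hr at 37 degrees Celsius. Viability read as ATP-coupled luminescence with CellTiter-Glo after 10 min at room temperature.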

HaCat [1] = test: as above; settings: Five cell lines viability, CellTiter-Glo ATP luminescence, 48-72 h; max response: stronger effect = lower value
How it was run: as §1

KB-3-1 = test: as above; settings: Five cell lines viability, CellTiter-Glo ATP luminescence, 48-72 h; max response: stronger effect = lower value
How it was run: as §1

NIH3T3 [2] = test: as above; settings: Five cell lines viability, CellTiter-Glo ATP luminescence, 48-72 h; max response: stronger effect = lower value
How it was run: as §1

HACAT [3] = test: qHTS assay to identify novel small-molecules to repurpose for Merkel cell carcinoma treatment (AID 1296009); settings: MCC and control cell lines, CellTiter-Glo viability, 72 h; also: nearly all actives have a fitted effect of over 60% in size; also: potency is read from the fitted curve at half-maximal effect
How it was run: (§2)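 Cells were incubated with compound for 72 hr at 37 degree celsius before CellTiter-Glo addition. Luminescence was normalized with no-cell wells as full cytotoxicity and DMSO as baseline.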

MCC-13 = test: as above; settings: MCC and control cell lines, CellTiter-Glo viability, 72 h; series mostly up to 46 µM
How it was run: as §2

MCC-26 = test: as above; settings: MCC and control cell lines, CellTiter-Glo viability, 72 h; series mostly up to 46 µM
How it was run: as §2

MKL-1 = test: as above; settings: MCC and control cell lines, CellTiter-Glo viability, 72 h; series mostly up to 46 µM
How it was run: as §2

MKL-2 = test: as above; settings: MCC and control cell lines, CellTiter-Glo viability, 72 h; series mostly up to 46 µM
How it was run: as §2

NIH3T3 [4] = test: as above; settings: MCC and control cell lines, CellTiter-Glo viability, 72 h
How it was run: as §2

UISO = test: as above; settings: MCC and control cell lines, CellTiter-Glo viability, 72 h; series mostly up to 46 µM
How it was run: as §2

WaGa = test: as above; settings: MCC and control cell lines, CellTiter-Glo viability, 72 h; series mostly up to 46 µM
How it was run: as §2

C33A = test: Primary qHTS to identify gynecologic anti-cancer compounds using libraries of approved drugs and bioactive compounds (AID 1345084); settings: Gynecologic cancer cell panel viability, ATPlite luminescence, 48 h; series mostly up to 57.5 µM; also: nearly all actives have a fitted effect of over 55% in size
How it was run: (§3)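 In this quantitative HTS, cell killing is estimated from loss of ATP-dependent luciferase light. Cells see five compound concentrations over a 48 h exposure.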

CASKI = test: as above; settings: Gynecologic cancer cell panel viability, ATPlite luminescence, 48 h; series mostly up to 57.5 µM
How it was run: as §3

Es-2 = test: as above; settings: Gynecologic cancer cell panel viability, ATPlite luminescence, 48 h; series mostly up to 57.5 µM
How it was run: as §3

HeLa = test: as above; settings: Gynecologic cancer cell panel viability, ATPlite luminescence, 48 h; series mostly up to 57.5 µM
How it was run: as §3

Hek293T [5] = test: as above; settings: Gynecologic cancer cell panel viability, ATPlite luminescence, 48 h, control line for the selectivity index; series mostly up to 57.5 µM
How it was run: as §3

JEG-3 = test: as above; settings: Gynecologic cancer cell panel viability, ATPlite luminescence, 48 h; series mostly up to 57.5 µM
How it was run: as §3

CAOV3 = test: as above; settings: Gynecologic cancer cell panel viability, ATPlite luminescence, 48 h; series mostly up to 57.5 µM
How it was run: as §3

HEK293T [6] = test: qHTS assay to identify novel small-molecules to repurpose for Merkel cell carcinoma treatment (AID 1296009); settings: MCC and control cell lines, CellTiter-Glo viability, 72 h; at 44.8 µM (top of the series); also: nearly all actives have a fitted effect of over 60% in size; also: potency is read from the fitted curve at half-maximal effect
How it was run: as §2

[7] = at 44.8 µM (top of the series) unless noted
% is scaled to controls: 0 for no effect and ±100 for the full control effect.

CCN(CC)CCCC(C)Nc1nc(C)cc(Nc2ccc3nc(C)cc(N)c3c2)n1 (stereo unspecified)
inactive: max response (HEK293) -11.7% | outcome (HaCat [1]) | outcome (KB-3-1) | outcome (NIH3T3 [2]) | outcome (HACAT [3]; [7]) | Potency (MCC-13) | Potency (MCC-26) | Potency (MKL-1) | Potency (MKL-2) | outcome (NIH3T3 [4]; [7]) | Potency (UISO) | Potency (WaGa)

CC(C)(Sc1ccc(CCN(CCCCC2CCCCC2)C(=O)NC2CCCCC2)cc1)C(=O)O
inactive: max response (HEK293) 4.49% | max response (HaCat [1]) -19.6% and 1.18% | max response (KB-3-1) 5.99% | outcome (KB-3-1) | max response (NIH3T3 [2]) -1.54% and 3.22% | Potency (MCC-13) | Potency (MCC-26) | Potency (UISO) | Potency (C33A) | Potency (CASKI) | Potency (Es-2) | Potency (HeLa) | Potency (Hek293T [5]) | Potency (JEG-3)

CC(C)(C)NCC(O)c1ccc(O)c(CO)c1 (stereo unspecified)
inactive: max response (HEK293) -5.93% and 0.072% | outcome (HaCat [1]) | max response (KB-3-1) -0.699% | outcome (NIH3T3 [2]) | outcome (HACAT [3]; [7]) | Potency (MCC-13) | Potency (MCC-26) | Potency (MKL-1) | Potency (MKL-2) | outcome (NIH3T3 [4]; [7]) | Potency (UISO) | Potency (WaGa) | Potency (C33A) | Potency (CASKI) | Potency (Es-2) | Potency (HeLa) | Potency (Hek293T [5]) | Potency (JEG-3)

OC[C@H](Cc1ccccc1)Nc1nc(Oc2ccc3c(c2)CCC3)nc2c1ncn2Cc1ccc(-c2ccccc2)cc1
active: Potency (HEK293) 8.33 µM
inactive: outcome (HaCat [1]) | max response (KB-3-1) -22.3% | max response (NIH3T3 [2]) 1.2% | outcome (HACAT [3]; [7]) | Potency (MCC-13) | Potency (MCC-26) | Potency (MKL-1) | Potency (MKL-2)

CCOc1cc(C=C2C(=O)N(c3ccccc3)N=C2C)cc(Cl)c1OCC(=O)OC
inactive: max response (HEK293) 0.832% | outcome (HaCat [1]) | max response (KB-3-1) 4.4% | max response (NIH3T3 [2]) -3.61% | outcome (HACAT [3]; [7]) | Potency (MCC-13) | Potency (MCC-26) | Potency (MKL-1) | Potency (MKL-2) | Potency (UISO) | Potency (WaGa)

CN(C)C(=O)c1ccc(S(=O)(=O)c2ccc(NC(=O)[C@@](C)(O)C(F)(F)F)c(Cl)c2)cc1
active: Potency (HEK293) 3.72 µM
inactive: max response (HaCat [1]) -8.31% | outcome (HaCat [1]) | max response (KB-3-1) -27.1% and -22.5% | outcome (NIH3T3 [2]) | outcome (HACAT [3]; [7]) | Potency (MCC-13) | Potency (MCC-26) | Potency (MKL-1) | outcome (NIH3T3 [4]; [7]) | Potency (C33A) | Potency (CAOV3) | Potency (CASKI) | Potency (Es-2) | Potency (HeLa) | Potency (Hek293T [5]) | Potency (JEG-3)

CS(=O)(=O)Oc1ccc2c(NC(N)=O)c(C(=O)c3ccc(Cl)cc3Cl)oc2c1
inactive: max response (HEK293) 3.62% | outcome (HaCat [1]) | max response (KB-3-1) 0.867% | max response (NIH3T3 [2]) -0.156% | outcome (HACAT [3]; [7]) | Potency (MCC-13) | Potency (MCC-26) | Potency (UISO)
active: Potency (MKL-1) 8.33 µM | Potency (MKL-2) 2.96 µM | Potency (WaGa) 0.833 µM

CCC(=O)N[C@H]1CC[C@H](C(=O)N(C)c2ccc(-c3nc4ccccc4o3)cc2)C1
active: Potency (HEK293) 20.9 µM
inactive: outcome (HaCat [1]) | max response (KB-3-1) -16.3% | max response (NIH3T3 [2]) -2.14% | outcome (HACAT [3]; [7]) | Potency (MCC-13) | Potency (MCC-26) | Potency (MKL-1)

Cc1cc(SCc2sc(-c3ccc(C(F)(F)F)cc3)nc2C)ccc1OCC(=O)O
inactive: max response (HEK293) 3.06% and 3.28% | max response (HaCat [1]) -0.39% and 1.93% | max response (KB-3-1) 0.144% | outcome (KB-3-1) | outcome (NIH3T3 [2]) | Potency (MCC-13) | Potency (MCC-26) | Potency (MKL-1) | Potency (MKL-2) | outcome (NIH3T3 [4]; [7]) | Potency (UISO) | Potency (WaGa) | Potency (CAOV3) | Potency (CASKI) | Potency (Es-2) | Potency (HeLa) | Potency (Hek293T [5]) | Potency (JEG-3)

CCCc1nc2c(C)cc(-c3nc4ccccc4n3C)cc2n1Cc1ccc(-c2ccccc2C(=O)O)cc1
inactive: outcome (HEK293) | outcome (HaCat [1]) | max response (KB-3-1) 14.7% and 4.38% | max response (NIH3T3 [2]) 1.27% | outcome (NIH3T3 [2]) | outcome (HACAT [3]; [7]) | outcome (HEK293T [6]) | Potency (MCC-13) | Potency (MKL-1) | Potency (MKL-2) | outcome (NIH3T3 [4]; [7]) | Potency (UISO) | Potency (WaGa) | Potency (C33A) | Potency (CAOV3) | Potency (CASKI) | Potency (Es-2) | Potency (HeLa) | Potency (Hek293T [5]) | Potency (JEG-3)

CCN(CC)CCCC(C)Nc1ccnc2cc(Cl)ccc12 (stereo unspecified)
inactive: outcome (HEK293) | outcome (HaCat [1]) | max response (KB-3-1) -0.795% and 2.69% | outcome (KB-3-1) | max response (NIH3T3 [2]) -0.66% | outcome (NIH3T3 [2]) | outcome (HACAT [3]; at 9.27 µM (top of the series)) | outcome (HACAT [3]; at 17.4 µM (top of the series)) | outcome (HACAT [3]; at 44.8 µM (top of the series)) | outcome (HEK293T [6]) | Potency (MCC-13) | Potency (MCC-26) | Potency (MKL-1) | outcome (NIH3T3 [4]; at 9.27 µM (top of the series)) | outcome (NIH3T3 [4]; at 44.8 µM (top of the series)) | Potency (UISO) | Potency (WaGa) | Potency (C33A) | activity change, negative = cytotoxicity (CAOV3) -18.6% [at 11.6 µM] | activity change, negative = cytotoxicity (CASKI) -9.21% [at 11.6 µM] | Potency (Es-2) | Potency (HeLa) | Potency (Hek293T [5]) | Potency (JEG-3)

O=C(O)COCCN1CCN(C(c2ccccc2)c2ccc(Cl)cc2)CC1 (stereo unspecified)
inactive: max response (HEK293) 0.378% and -0.675% | max response (HaCat [1]) -5.21% and -2.14% | max response (KB-3-1) 6.76% and 8.88% | max response (NIH3T3 [2]) -0.466% | outcome (NIH3T3 [2]) | Potency (MCC-13) | Potency (MCC-26) | Potency (MKL-1) | Potency (MKL-2) | outcome (NIH3T3 [4]; [7]) | Potency (UISO) | Potency (WaGa) | Potency (C33A) | Potency (CAOV3) | Potency (CASKI) | Potency (Es-2) | Potency (HeLa) | Potency (Hek293T [5]) | Potency (JEG-3)
